This is part of a sample that, as a whole, favours compounds with a hit. Of some 83,000 tested, about 20% had one in any assay.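 48-hour exposure, single concentration, 96-well plates; percent growth endpoint where 0 means no net growth. Active: below 10.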 Values without a mark were called inactive. Active and inactive are the calls of the source.
Legend:
Test in all cases: NCI-60 one-dose screen, 48 h (100 = growth as untreated, 0 = no growth, -100 = all killed)
Conditions in all cases: 10 µM unless noted
[1] = test system: SK-MEL-2 melanoma
[2] = test system: EKVX NSCLC
[3] = test system: SN12C renal
[4] = test system: UO-31 renal
[5] = test system: TK-10 renal
[6] = test system: ACHN renal
[7] = test system: A498 renal
[8] = test system: CCRF-CEM leukemia
[9] = test system: MOLT-4 leukemia
[10] = test system: SR leukemia
[11] = test system: RPMI-8226 leukemia
[12] = test system: OVCAR-8 ovarian
[13] = test system: OVCAR-5 ovarian
[14] = test system: OVCAR-4 ovarian
[15] = test system: SK-OV-3 ovarian
[16] = test system: IGROV1 ovarian
[17] = test system: OVCAR-3 ovarian
[18] = test system: HS 578T breast
[19] = test system: NCI/ADR-RES ovarian
[20] = test system: T-47D breast

Row | Compound | growth [1] | growth [2] | growth [3] | growth [4] | growth [5] [%] | growth [6] [%] | growth [7] | growth [8] | growth [9] | growth [10] | growth [11] | growth [12] | growth [13] [%] | growth [14] [%] | growth [15] [%] | growth [16] | growth [17] | growth [18] | growth [19] [%] | growth [20] [%]
1 | Cc1c(Br)cccc1NC(=O)c1sc2nc3c(cc2c1N)CN(Cc1ccccc1)CC3 | 25.5% | 34.3% | 28.1% | 48.2% | 49.8 | 39.6 | -8.85% (active) | 3.86% (active) | 10.3% | 9.33% (active) | 4.4% (active) | 14.1% | 36.7 | 28.1 | 22.8 | 39.3% | -7.95% (active) | 11.3% | 24.2 | –
2 | CC(=O)O[C@@H]1C[C@]2(C)[C@H]3[C@H](O)C[C@@H]4C5=CC(C)(C)CC[C@]5(C)CC[C@@]4(C)[C@]3(C)CC[C@H]2C(C)(C)[C@H]1O | 107% | 96.5% | 99.9% | 84.1% | 104 | 102 | 119% | 106% | 87.1% | 87.1% | 124% | 104% | 106 | 106 | 107 | 106% | 101% | 99.1% | 104 | 82.3
3 | N#CC(C#N)=C1NC(c2ccccc2)=C(c2ccccc2)C(c2ccccc2Cl)=C1C#N | 94.8% | 97.6% | 111% | 96.8% | 80.7 | 110 | 113% | 96.2% | 81.5% | 109% | 113% | 88.1% | 105 | 117 | 103 | 108% | 108% | 120% | 96 | –
4 | COc1ccc(C2CC(c3ccc(OC)cc3O)=NN2c2ccc(S(N)(=O)=O)cc2)cc1 (stereo not drawn) | 58.7% | 20.9% | 54.2% | 27.6% | 43.9 | 29.1 | 71.2% | 13.5% | 4.82% (active) | 8.1% (active) | -32.6% (active) | 43% | 83.7 | 42.3 | 69.2 | 13.2% | 47.7% | 78.1% | 54 | –
5 | CCCCCOC(=O)c1ccccc1O | 111% | 94.2% | 105% | 91.2% | 99.5 | 107 | 102% | 99.5% | 97% | 85.1% | 102% | 107% | 105 | 95.9 | 92.2 | 111% | 102% | 103% | 110 | 85.8
6 | C=CCn1c(SCC(=O)Nc2ccc(C(=O)/C=C/c3cc(OC)c(OC)c(OC)c3)cc2)nnc1-c1ccc(Cl)cc1 | 26.3% | 21.6% | 27.9% | 26.5% | 35.9 | 37.4 | 15.6% | 6.62% (active) | 7.87% (active) | 3.83% (active) | -21.6% (active) | 7.91% (active) | 88.9 | 37.3 | 51.4 | 14.3% | -41.9% (active) | 48.6% | – | –
7 | CCN(CC)c1ccc2c(c1)Oc1nc(N)c(C#N)c(N)c1C2Sc1ccc(OC)cc1 (stereo not drawn) | -61.2% (active) | 4.46% (active) | 4.18% (active) | -44.7% (active) | 23.1 | 32.2 | 106% | 0.612% (active) | 2.47% (active) | -9.3% (active) | -28.3% (active) | 5.24% (active) | 51.9 | 46.2 | 34 | -3.83% (active) | -15.1% (active) | 19.7% | 46.9 | –
8 | Nc1c(C(=O)Nc2ccccn2)sc2nc3c(cc12)C(=O)CCC3 | 32.9% | 34.4% | 43.6% | 59.3% | 64.2 | 59.5 | 2.05% (active) | 47.9% | 69.7% | 40.6% | 38.5% | 64.3% | 46.9 | 56.8 | 40.3 | 51.3% | 3.09% (active) | 1.79% (active) | 21.9 | –

Source: PubChem BioAssay (NCI)
